{"source": "the supplement of paper PMC9135407", "note": "Structures can show the parent of a compound that is named as a salt. Values without a mark were called inactive."}
{"tested_on": "primary human hepatic stellate cells (donor 1)", "test": "COL1A1 mRNA fold change vs DMSO (normalised to PSMB2); higher = more COL1A1 expression, active = hit call of the paper", "conditions": "48 h", "experimental": "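Secondary qRT-PCR screen in primary human HSCs (donor 1), 384-well plates, with compounds dispensed in quadruplicate and incubated for 48 h. Cells-to-CT lysates were used for multiplexed TaqMan qPCR of ACTA2 or COL1A1 with PSMB2 as reference. Fold changes versus DMSO come from a linear model (Ct_gene ~ Ct_PSMB2 + plate + chemical). A hit is defined as COL1A1 and ACTA2 FC <0.5 (FDR <0.05) with PSMB2 between 0.2 and 2.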"}
{"smiles": "CC(C)(C)c1cc(NC(=O)Nc2ccc(-c3cn4c(n3)sc3cc(OCCN5CCOCC5)ccc34)cc2)no1", "note": "[Quizartinib  (AC220)] (11.1 µM)", "COL1A1 mRNA fold change": 1.01}
{"smiles": "CN1CCN(Cc2ccc(-c3cnc4[nH]cc(-c5ccc6[nH]ccc6c5)c4c3)cc2)CC1", "note": "(6.66667 µM)", "COL1A1 mRNA fold change": "0.0518 (active)"}
{"smiles": "NC1(c2ccc(-c3nc4ccn5c(=O)[nH]nc5c4cc3-c3ccccc3)cc2)CCC1", "note": "(11.1 µM)", "COL1A1 mRNA fold change": 0.184}
{"smiles": "Cc1ccc(-c2ccc3c(ccc4sc5c(c43)NC[C@@H](C)NC5=O)n2)cn1", "note": "(33.3333 µM)", "COL1A1 mRNA fold change": 1.21}
{"smiles": "C#CC1(O)CC[C@H]2[C@@H]3CCC4=CC(=O)CC[C@@H]4[C@H]3CC[C@@]21CC", "note": "(stereo partly specified) [Norgestrel] (21.3333 µM)", "COL1A1 mRNA fold change": 1.14}
{"smiles": "CN(C)Cc1c(C(=O)NCCOc2ccc(C(=O)NO)cc2)oc2ccccc12", "note": "(33.3333 µM)", "COL1A1 mRNA fold change": "0.0321 (active)"}
{"smiles": "CNCCC(Oc1ccc(C(F)(F)F)cc1)c1ccccc1", "note": "(stereo unspecified) [Fluoxetine hydrochloride] (33.3333 µM)", "COL1A1 mRNA fold change": "0.114 (active)"}
{"smiles": "NS(=O)(=O)C#Cc1ccccc1", "note": "[Pifithrin->m] (33.3333 µM)", "COL1A1 mRNA fold change": 0.18}
{"smiles": "Nc1ccc(C(=O)Nc2cccc(-c3nc(N4CCOCC4)c4oc5ncccc5c4n3)c2)cn1", "note": "(6.66667 µM)", "COL1A1 mRNA fold change": 1.15}
{"smiles": "COc1ccc(NS(=O)(=O)c2sc3ccc(Cl)cc3c2C)cc1N1CCNCC1", "note": "(33.3333 µM)", "COL1A1 mRNA fold change": "0.0858 (active)"}
{"smiles": "CC(C)NCCCn1c(Sc2cc3c(cc2I)OCO3)nc2c(N)ncnc21", "note": "(33.3333 µM)", "COL1A1 mRNA fold change": 0.844}
